Compound activity (PubChem)
TRHR enhancer-1: qHTS for Small Molecule Agonists and Allosteric Enhancers of Human TRH Receptor: Primary Screen for Enhancers. Thyrotropin-releasing hormone receptor (Homo sapiens), P34981. 0.66% of 360,000 active. enhancement, % at 2 µM. AID 493056, 2011. TRHR cells, fluo-8 calcium fluorescence, EC20 TRH enhancement; in the data active = enhancement above about 30%; note: 0% is about no effect
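Enhancer read-out: after compound pinning and an initial kinetic agonist-mode read, an EC20 of TRH (10 nM final) was injected and fluo-8 calcium signal (Ex 480/Em 530) followed at 1 s/cycle for 100 cycles in TRHR-expressing cells.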
TRPML1 inh: qHTS for Inhibitors of the Human Mucolipin Transient Receptor Potential 1 (TRPML1); TRPML1-inducible cells, Ca2+ dye fluorescence, FDSS; active compounds read low; inhibition of EC80 agonist-evoked calcium signal; activity change, negative = inhibition, % (no concentration beside the values); Mucolipin-1 (Homo sapiens), Q9GZU1; AID 624415, 2012; 0.02% of 390,000 active; in the data active = activity change below about -50%; inconclusive = between about -30% and that limit;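 note: stimulus is agonist 54-4 at its EC80 concentration; % is set by controls: 0 for no effect and ±100 for the full control effect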
Target sequence (Q9GZU1 whole entry, looked up): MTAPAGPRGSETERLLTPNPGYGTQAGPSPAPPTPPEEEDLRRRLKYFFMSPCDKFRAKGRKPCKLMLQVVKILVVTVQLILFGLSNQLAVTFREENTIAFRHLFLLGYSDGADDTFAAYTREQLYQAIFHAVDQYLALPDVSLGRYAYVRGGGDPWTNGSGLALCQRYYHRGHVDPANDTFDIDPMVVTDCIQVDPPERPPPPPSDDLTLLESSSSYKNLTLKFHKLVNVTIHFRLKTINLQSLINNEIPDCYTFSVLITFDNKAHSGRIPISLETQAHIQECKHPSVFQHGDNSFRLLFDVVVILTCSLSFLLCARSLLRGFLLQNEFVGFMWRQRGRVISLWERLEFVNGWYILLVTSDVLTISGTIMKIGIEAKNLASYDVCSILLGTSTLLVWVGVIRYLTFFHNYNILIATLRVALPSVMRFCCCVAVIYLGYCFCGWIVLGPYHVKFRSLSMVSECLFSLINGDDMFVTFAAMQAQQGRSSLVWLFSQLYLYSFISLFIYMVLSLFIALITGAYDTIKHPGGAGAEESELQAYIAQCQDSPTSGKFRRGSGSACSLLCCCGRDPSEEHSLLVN
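TRPML1-DL cells, Tet-induced overnight (~16 h, 37 °C) at 1,500 cells/well, were loaded with Ca8 no-wash dye plus quencher for 45-90 min at room temperature. Compounds were pinned during FDSS kinetic reading; agonist 54-4 at EC80 (4 uM final) then added.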
TRHR agonist-1: qHTS for Small Molecule Agonists and Allosteric Enhancers of Human TRH Receptor: Primary Screen for Agonists; TRHR cells, calcium flux fluo-8, FDSS agonist mode; 0.18% of 360,000 active; activation, % at 2 µM; in the data active = activation above about 30%; note: 0% is about no effect
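Fluo-8-loaded TRHR cells; 10 s baseline, compound added, kinetic Ca2+ fluorescence read 1/s, agonist mode.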
TRPML1 ag: qHTS for Agonists of the Human Mucolipin Transient Receptor Potential 1 (TRPML1); Mucolipin-1 (Homo sapiens), Q9GZU1; AID 624414, 2012; activation, % (concentration not given with the values); 0.12% of 410,000 active; TRPML1-expressing cells, Ca2+ dye fluorescence, FDSS; in the data active = activation above about 50%; inconclusive = mostly about 30% to 49%; note: 0% is about no effect
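Tetracycline-induced TRPML1-DL cells are seeded and incubated overnight before loading with a no-wash Ca2+ dye and quencher. Agonist activity is taken from the 110 s fluorescence read following compound pin-transfer on an FDSS, before EC80 54-4 challenge.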
TRHR enhancer-2: qHTS for Small Molecule Agonists and Allosteric Enhancers of Human TRH Receptor: Confirmation Screen for Enhancers; shares compounds with TRHR enhancer-1; TRH receptor cell assay, enhancer confirmation qHTS; 970 tested, under 10 active; AID 493076, 2011; activity change, negative = inhibition, % at 46.1 µM;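 note: compound effect scored on response to added TRH at EC20 of 10 nM; 0% is about no effect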
TRHR agonist-2: qHTS for Small Molecule Agonists and Allosteric Enhancers of Human TRH Receptor: Confirmation Screen for Agonists | shares compounds with TRHR enhancer-1 | 8% of 970 active | TRHR-expressing cells, agonist activation read-out | Potency, µM (top dose mostly 46.1 µM), inactives show at the top dose activation, usual class: activators | AID 493078, 2011; note: potency is the fitted concentration of half-maximal effect; 0% is about no effect; nearly all actives have a fitted effect of over 75% in size
* hit, by the source's call; ? = inconclusive; nt = not tested or not shown. This is a sample that favours compounds with a hit; in the whole collection about 0.81% have one here. Unless noted, calls come from the whole dose curve; as a rule, active = well fitted curve in the direction sought with a large enough effect; inconclusive = small, poorly fitted or top-dose-only effect, or another doubt; inactive = no such curve, though single readings can be large; an effect the other way counts as inactive or inconclusive.

SMILES | TRHR enhancer-1 | TRPML1 inh | TRHR agonist-1 | TRPML1 ag | TRHR enhancer-2 | TRHR agonist-2
CCCCNS(=O)(=O)c1ccc(NC(=O)C(Sc2ccccc2)c2ccccc2)cc1 (stereo not given) | 2 | -9 | 27 | 0 | -3 | ?
COc1ccc(Cn2nnnc2C(c2ccccn2)N2CCN(c3ccc(O)cc3)CC2)cc1 (stereo not given) | nt | nt | nt | 0 | nt | nt
Cc1nc2ccc(C(=O)OC(C)C(=O)c3c(C)[nH]c4ccccc34)cc2nc1C (stereo not given) | nt | nt | nt | -1 | nt | nt
CCC(Sc1nc2ncccc2[nH]1)C(=O)NC1CCC(C)CC1 (stereo not given) | 11 | -9 | 1 | 0 | nt | nt
CC(=O)NS(=O)(=O)c1ccc(NC(=O)c2ccc(Cl)cc2[N+](=O)[O-])cc1 | 50* | 18 | 0 | 0 | -6 | 5%
COc1ccc(C(=O)N2CCN(Cc3ccccc3C(F)(F)F)CC2)cc1 | -8 | 2 | 32* | -1 | -3 | 1%
Cc1cc(C)cc(S(=O)(=O)c2cn(C)c3cc(N4CCN(C)CC4)c(F)cc3c2=O)c1 | -8 | 8 | 0 | 1 | nt | nt
COc1ccc(CNS(=O)(=O)c2ccc3c(c2)CC(C)N3C(=O)C2CC2)cc1 (stereo not given) | -2 | 33 | -1 | 4 | nt | nt
COc1cc(CN2CCNC(=O)C2CC(=O)NC2CCCC2)cc(OC)c1 (stereo not given) | 58* | 3 | 1 | 0 | -7 | 0%
NC(=O)c1ccc(F)cc1 | 59* | -14 | 2 | 1 | 6 | -1%
Cc1ccc2c(c1)CCCN2C(=O)c1cnn2c1NC(=C1CC1)C=C2C(F)F | nt | nt | nt | 0 | nt | nt
N#Cc1c(N)n(Cc2ccccc2)c(=O)c2cc([N+](=O)[O-])ccc12 | -21 | -7 | 1 | 0 | nt | nt
O=S(=O)(c1ccc2c(c1)OCCO2)N1CCN(S(=O)(=O)c2ccc(Br)cc2F)CC1 | 3 | nt | 0 | nt | nt | nt
CCOC(=O)C1CCN(C(=O)c2cc3c(ccc4ccccc43)o2)CC1 | 42* | -6 | -1 | 1 | -5 | 2%
O=C(NC1CC1)C1=NOC(CNc2ncc(C(F)(F)F)cc2Cl)C1 (stereo not given) | 46* | 5 | 1 | -1 | -5 | 2%
COc1ccc(CCNC(=O)CSc2nc(N)c(C#N)c(-c3cccs3)c2C#N)cc1OC | 26 | 4 | 141* | 0 | 0 | 0%
O=C(N/N=C\c1c(O)ccc2ccccc12)c1ccc(S(=O)(=O)N2CCCCC2)cc1 | 26 | -10 | 60* | 17 | ? | 18µM*
O=[S+]([O-])(c1c(F)cccc1F)N1CCN([S+](=O)([O-])c2c(F)c(F)c(F)c(F)c2F)CC1 | 3 | nt | -1 | nt | nt | nt
CCC(C)NC(=O)c1cc2c(=O)n(CC)c3ccccc3c2s1 (stereo not given) | 58* | 22 | -1 | -1 | -5 | 2%
C[N+]1(CC(=O)c2ccc(Cl)cc2)CCOCC1 | nt | nt | nt | 0 | nt | nt
COc1cc(/C=C2\SC(=S)N(NS(=O)(=O)c3ccc(C)cc3)C2=O)ccc1O | -5 | nt | 36* | nt | -3 | ?
CC(C)C(=O)Nc1nnc(NC(=S)Nc2ccccc2)s1 | 50* | -11 | 0 | 1 | -3 | 1%
CC(C)Oc1ccc(/C=C(/NC(=O)c2ccccc2)C(=O)NC(Cc2ccccc2)C(=O)O)cc1 (stereo not given) | -3 | 20 | 0 | 2 | nt | nt
CC(C)(C)n1ncc2c(=O)n(Cc3ccc(Cl)cc3C(F)(F)F)cnc21 | nt | -2 | nt | 1 | nt | nt
Cc1cccc(-n2c(N)cc(=O)nc2SCC(=O)Nc2ccccc2)c1 | 45* | 73 | 1 | -2 | -5 | ?
SMILES | TRHR enhancer-1 | TRPML1 inh | TRHR agonist-1 | TRPML1 ag | TRHR enhancer-2 | TRHR agonist-2
Cn1c(=O)c2c(O)cc(=O)[nH]c2n(-c2ccccc2)c1=O | -5 | -6 | 0 | 0 | nt | nt
Cc1cccc(NC(=S)NC(=O)/C=C/c2ccco2)c1 | 4 | 18 | 0 | 0 | nt | nt
NC1C(N)C(N)C1N (stereo not given) | nt | nt | nt | 0 | nt | nt
CCCN1CCC(CCOc2ccccc2)(C(=O)OCC)CC1 | 56* | 1 | 0 | 1 | -4 | 1%
Cn1nnnc1Sc1ncnc2scc(-c3cccc(N)c3)c12 | 8 | nt | -1 | nt | nt | nt
CCN(CC)S(=O)(=O)c1ccc(C(=O)N(c2ccc(C)cc2)C2C=CS(=O)(=O)C2)cc1 (stereo not given) | 42* | 4 | -1 | -1 | -7 | -1%
COc1cc(Cl)c(C)cc1NC(=O)C(OC(=O)CNC(=O)c1ccccc1)c1ccccc1 (stereo not given) | -2 | nt | 0 | nt | nt | nt
CC1=C(C)CC(C(=O)NCCCN2CCCC2=O)C(C(=O)O)C1 (stereo not given) | -8 | 24 | 0 | 0 | nt | nt
CC(NC(=O)c1cc(Br)cs1)C1CCCO1 (stereo not given) | 52* | -4 | 0 | 0 | -4 | -1%
C=CCc1cc(C=O)cc(OCC)c1OCc1ccc(Cl)cc1 | 45* | 27 | 0 | 4 | -3 | 1%
C=CCc1cc(C=O)cc(OC)c1OCc1ccc(Cl)cc1 | -8 | 54 | 0 | 3 | nt | nt
CC1CCN(CCCNC(=O)C2CCC(CNS(=O)(=O)c3cccc4nsnc34)CC2)CC1 (stereo not given) | 9 | -18 | 0 | 0 | nt | nt
COc1ccccc1NC(=O)c1ccc(NC(=O)COC(=O)c2ccc(O)cc2)cc1 | 1 | 10 | 0 | 1 | nt | nt
COc1ccc(C(CNC(=O)CCNS(=O)(=O)c2ccc(Br)cc2)N2CCCC2)cc1 (stereo not given) | 48* | -8 | 0 | 1 | -6 | 5%
Cc1ccc(S(=O)(=O)NCc2ccc(C(=O)NC3CCCCC3)cc2)cc1 | 77* | 0 | 0 | -2 | -6 | 0%
O=S(=O)(NCC1(N2CCOCC2)CCCCC1)c1ccc(Cl)cc1C(F)(F)F | 7 | -12 | 46* | 81* | 4 | ?
CC(CCOS(N)(=O)=O)c1ccccc1 (stereo not given) | -5 | -2 | 0 | 0 | nt | nt
COc1cccc(C(=O)N2CCN(Cc3ccccc3C(F)(F)F)CC2)c1 | 2 | -6 | 0 | 0 | nt | nt
CCOC(=O)c1cc(-c2ccccc2)n(CC(=O)O)c1C | 5 | -5 | -1 | -1 | nt | nt
C#CCN(C)CC/C=C1\c2ccccc2CSc2ccccc21 | -3 | 24 | 74* | 3 | -6 | 1%
CC1(C)CC(NCCN2CCN(C3=CC(=C(C#N)C#N)CC(C)(C)C3)CC2)=CC(=C(C#N)C#N)C1 | 2 | 17 | 0 | 1 | nt | nt
